Source: PubChem BioAssay
Pol kappa inh-1 = qHTS for Inhibitors of Polymerase Kappa; DNA polymerase kappa (Homo sapiens), Q9UBT6; purified Pol kappa, fluorescent DNA synthesis assay, 10 min; Potency, µM (highest dose often 107 µM), inactives show at the top dose activity, negative = inhibition, most hits filed as inhibitors; hit rate 0.53% among 400,000; also: potency is read from the fitted curve at half-maximal effect; % is scaled to controls: 0 for no effect and ±100 for the full control effect
Target sequence (Q9UBT6 whole entry, looked up): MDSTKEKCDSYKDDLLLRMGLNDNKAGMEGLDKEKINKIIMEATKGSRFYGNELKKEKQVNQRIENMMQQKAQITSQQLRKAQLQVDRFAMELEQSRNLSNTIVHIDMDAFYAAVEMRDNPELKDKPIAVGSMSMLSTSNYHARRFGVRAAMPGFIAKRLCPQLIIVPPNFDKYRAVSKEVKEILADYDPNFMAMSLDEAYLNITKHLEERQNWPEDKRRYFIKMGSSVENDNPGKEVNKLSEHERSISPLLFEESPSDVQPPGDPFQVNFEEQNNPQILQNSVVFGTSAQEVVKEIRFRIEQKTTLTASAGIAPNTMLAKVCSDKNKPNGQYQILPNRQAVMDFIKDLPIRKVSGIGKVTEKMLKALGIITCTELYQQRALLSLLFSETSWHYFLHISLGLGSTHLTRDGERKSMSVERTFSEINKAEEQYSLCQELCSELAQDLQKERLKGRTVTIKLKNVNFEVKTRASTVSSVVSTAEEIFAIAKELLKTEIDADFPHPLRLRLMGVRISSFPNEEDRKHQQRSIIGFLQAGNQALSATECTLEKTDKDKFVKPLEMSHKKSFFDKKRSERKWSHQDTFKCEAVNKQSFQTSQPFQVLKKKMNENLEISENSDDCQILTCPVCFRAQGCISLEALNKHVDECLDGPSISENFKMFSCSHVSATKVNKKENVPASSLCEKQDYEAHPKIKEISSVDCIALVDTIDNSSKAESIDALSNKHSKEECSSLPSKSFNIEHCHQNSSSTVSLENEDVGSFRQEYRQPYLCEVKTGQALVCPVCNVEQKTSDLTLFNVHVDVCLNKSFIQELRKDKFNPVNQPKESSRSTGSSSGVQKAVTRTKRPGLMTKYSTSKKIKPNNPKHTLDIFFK
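Kinetic fluorescence screen: compound preincubated 15 min RT with 10 nM enzyme; 50 nM substrate (final) initiates; reads at 0/10 min.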
POLI inh = qHTS for Inhibitors of Polymerase Iota; DNA polymerase iota (Homo sapiens), Q9UNA4; Pol iota fluorescent replication assay, 10 min; Potency, µM (titrated, usually from 115 µM), for the others: at the highest dose activity, negative = inhibition, actives largely listed as inhibitors; hit rate 1% among 390,000; also: potency is read from the fitted curve at half-maximal effect
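Pol iota at 10 nM preincubated 15 min with compounds at room temperature; reaction started with fluorescent substrate, 50 nM final. Fluorescence read kinetically at 0 and 10 min; buffer-only wells as negative control.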
WRN helicase inh-1 = qHTS for Inhibitors of WRN Helicase; WRN helicase unwinding, fluorescent forked duplex, kinetic; Bifunctional 3'-5' exonuclease/ATP-dependent helicase WRN (Homo sapiens), Q14191; Potency, µM (titrated, usually from 114 µM), without a hit: at the top dose activity change, negative = inhibition, hits mostly inhibitors; hit rate 0.46% among 360,000; also: potency is read from the fitted curve at half-maximal effect; % is scaled to controls: 0 for no effect and ±100 for the full control effect; nearly all actives have a fitted effect of over 55% in size
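WRN at 20 nM final preincubated with compound 15 min at room temperature; reaction started with 100 nM fluorophore/quencher forked duplex oligonucleotide and 2 mM ATP final. Unwinding followed kinetically by red fluorescence (ex 525, em 598 nm).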
FEN1 inh-1 = qHTS Assay for the Inhibitors of Human Flap endonuclease 1 (FEN1). hit rate 0.35% among 390,000. AID 588795, 2011. P39748. Recombinant FEN1 flap cleavage, fluorescence, 15 min. Potency, µM (highest dose often 114 µM), inactives show at the top dose activity change, negative = inhibition, most hits filed as inhibitors; also: potency is read from the fitted curve at half-maximal effect; % is scaled to controls: 0 for no effect and ±100 for the full control effect; nearly all actives have a fitted effect of over 65% in size
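Recombinant FEN1 (10 nM) was preincubated with pin-transferred compounds for 15 min at room temperature, then flap DNA substrate (50 nM final) was added. Plates were read at 0 and 15 min, and normalized concentration–response data were fitted to a four-parameter Hill equation.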
Pol beta inh = qHTS Assay for Inhibitors of DNA Polymerase Beta; Pol beta primer extension/strand displacement, fluorescence kinetic; Potency, µM (series often up to 114 µM), inactives show top-dose activity change, negative = inhibition, hits mostly inhibitors; hit rate 1.3% among 340,000; P06746; also: potency is read from the fitted curve at half-maximal effect; % is scaled to controls: 0 for no effect and ±100 for the full control effect
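Homogeneous kinetic assay of primer extension and strand displacement by 10 nM Pol beta, preincubated 15 min at room temperature with compound before 50 nM substrate (final) was added. Read at 0 and 10 min; four-parameter Hill fit.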
Pol eta inh-1 = qHTS for Inhibitors of Polymerase Eta. DNA polymerase eta (Homo sapiens), Q9Y253. recombinant Pol eta, fluorescent DNA replication assay. hit rate 1.2% among 390,000. AID 588591, 2011. Potency, µM (highest dose often 114 µM), without a hit: at the top dose activity change, negative = inhibition, actives largely listed as inhibitors; also: potency is read from the fitted curve at half-maximal effect; % is scaled to controls: 0 for no effect and ±100 for the full control effect
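Fluorescent replication assay: 50 nM final substrate added after a 15 min room-temperature compound preincubation with 10 nM enzyme. Signal taken at 0 min and again at 10 min.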
PGK validate = qHTS for inhibitors of Phosphogylcerate Kinase: Hit Validation Screen. TbPGK coupled GAPDH assay, Kinase-Glo luminescence. shares compounds with Pol kappa inh-1. hit rate 79% among 500. Potency, µM (series often up to 57.5 µM), without a hit: top-dose activity change, negative = inhibition, hits mostly inhibitors. AID 686980, 2013; also: potency is read from the fitted curve at half-maximal effect; % is scaled to controls: 0 for no effect and ±100 for the full control effect; nearly all actives have a fitted effect of over 65% in size
Pol iota confirm = qHTS for Inhibitors of Polymerase Iota: Confirmatory Assay for Cherry-picked Compounds; shares compounds with Pol kappa inh-1; Pol iota primer extension, TAMRA/BHQ fluorescence; Potency, µM, most hits filed as inhibitors; AID 720496, 2013; hit rate 77% among 1,500; also: potency is read from the fitted curve at half-maximal effect
GALK inh confirm = Confirmation Assay for Inhibitors of Human Galactokinase (GALK); shares compounds with Pol eta inh-1; purified GALK, Kinase-Glo ATP depletion luminescence; Potency, µM (top dose mostly 115 µM), for inactives: at the top dose activity, negative = inhibition, actives largely listed as inhibitors; hit rate 70% among 150
Redox cycling = Confirmatory Assay for Inhibitors of Human Galactokinase (GALK): Phenol-HRP redox assay counterscreen; hit rate 40% among 150; Phenol red-HRP H2O2 redox cycling, absorbance 600 nm; shares compounds with Pol eta inh-1; Potency, µM (highest dose often 115 µM), without a hit: at the top dose activity change, negative = H2O2 signal, usual class: inhibitors; AID 2035, 2009
HEK293 viability = Secondary Assay for Inhibitors of Human Galactokinase (GALK): HEK-293 Cell Viability Assay; Potency, µM (highest dose often 46.1 µM), without a hit: top-dose activity change, negative = cytotoxicity, most hits filed as inhibitors; AID 2547, 2010; HEK-293 viability, ATP luminescence (CellTiter-Glo), 24/48 h; hit rate 10% among 170; shares compounds with Pol eta inh-1; also: potency is read from the fitted curve at half-maximal effect; % is scaled to controls: 0 for no effect and ±100 for the full control effect
Pol kappa inh-2 = qHTS for Inhibitors of Polymerase Kappa: Confirmatory Assay for Cherry-picked Compounds; Potency, µM, hits mostly inhibitors; hit rate 76% among 920; purified Pol-kappa, fluorescent strand-displacement substrate; shares compounds with Pol eta inh-1; also: potency is read from the fitted curve at half-maximal effect
Pol eta inh-2 = qHTS for Inhibitors of Polymerase Eta: Confirmatory Assay for Cherry-picked Compounds; hit rate 64% among 2,600; Potency, µM, usual class: inhibitors; Pol eta primer extension, TAMRA/BHQ fluorescence, 10 min; shares compounds with Pol eta inh-1; also: potency is read from the fitted curve at half-maximal effect
FEN1 inh-2 = qHTS Assay for the Inhibitors of FEN1: Confirmatory Assay for Cherry-picked Compounds. shares compounds with FEN1 inh-1. FEN1 flap cleavage, TAMRA/BHQ2 fluorogenic DNA substrate. Potency, µM, actives largely listed as inhibitors. hit rate 79% among 880. AID 720498, 2013; also: potency is read from the fitted curve at half-maximal effect; nearly all actives have a fitted effect of over 60% in size
WRN helicase inh-2 = qHTS for Inhibitors of WRN Helicase: Confirmatory Assay for Cherry-picked Compounds. shares compounds with WRN helicase inh-1. WRN helicase DNA unwinding, fluorescence kinetic. Potency, µM (series often up to 57.1 µM), for inactives: at the top dose activity, negative = inhibition, hits mostly inhibitors. hit rate 63% among 610; also: potency is read from the fitted curve at half-maximal effect; nearly all actives have a fitted effect of over 65% in size
TO displacement = qHTS for Inhibitors of WRN Helicase: Thiazole Orange DNA Binding Counterscreen. thiazole orange DNA binding displacement, fluorescence. AID 720499, 2013. hit rate 10% among 610. Potency, µM (highest dose often 57.1 µM), for the others: top-dose activity change, negative = inhibition, most hits filed as inhibitors. shares compounds with WRN helicase inh-1;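 also: drop in dye fluorescence marks compound binding to DNA; potency is read from the fitted curve at half-maximal effect; % is scaled to controls: 0 for no effect and ±100 for the full control effect; nearly all actives have a fitted effect of over 60% in size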
BLM counter = qHTS for Inhibitors of WRN Helicase: BLM Helicase Counterscreen for WRN Inhibitors | Potency, µM (titrated, usually from 57.1 µM), inactives show at the top dose activity change, negative = inhibition, most hits filed as inhibitors | shares compounds with WRN helicase inh-1 | hit rate 60% among 610 | AID 720503, 2013 | Recombinant BLM helicase DNA unwinding, red fluorescence; also: potency is read from the fitted curve at half-maximal effect; nearly all actives have a fitted effect of over 60% in size
The depositor's hits bear a star; ? = inconclusive; / = no result shown; [ ] = another dose, or the depositor's remark. This is a sample that favours compounds with a hit; in the whole collection about 2.4% have one here. Calls follow the shape of the dose curve; as a rule, active = well fitted curve in the direction sought with a large enough effect; inconclusive = small, poorly fitted or top-dose-only effect, or another doubt; inactive = no such curve, though single readings can be large; an effect the other way counts as inactive or inconclusive.

SMILES | Pol kappa inh-1 | POLI inh | WRN helicase inh-1 | FEN1 inh-1 | Pol beta inh | Pol eta inh-1 | Pol iota confirm | Pol eta inh-2 | WRN helicase inh-2 | TO displacement | BLM counter | others
CCOC(=O)c1cc2c(=O)n3ccccc3nc2n(Cc2ccco2)c1=NC(=O)c1c(F)cccc1Cl | ? | ? | / | -29% | 8% | -18% | / | / | / | / | / | FEN1 inh-2=?
Cc1cc2ccccc2c(=O)[nH]1 | -4%[60.1 µM] | 18% | 2% | 5% | 4% | -10% | / | / | / | / | /
Cc1nc2ccc(C(=O)OC(C)C(=O)c3c(C)[nH]c4ccccc34)cc2nc1C (stereo not drawn) | -14% | 13% | / | 1% | / | / | / | / | / | / | /
O=C1/C(=C\c2cc([N+](=O)[O-])ccc2O)SC(=S)N1Cc1ccc(Cl)cc1 | -4% | ? | 6µM* | 22µM* | 3.2µM* | ? | 34* | 24* | 5.4µM* | 21% | 3µM* | FEN1 inh-2=38*
CN(C)CCCCCCNc1nccc(N2CCN(C)CC2)n1 | -1% | 89% | / | -5% | / | / | / | / | / | / | /
COC(=O)CN1C(=O)[C@@H]2[C@H](C1=O)[C@@H]1CC(C(=O)OC)=C[C@@H](C(=O)OC)C3C1=C(C(=O)[C@@]3(C)NC(=O)c1ccccc1)[C@@H]2C (stereo partly drawn) | -9% | 16% | / | -10% | / | / | / | / | / | / | /
O=C(O)c1cccc(-n2cccc2/C=C2/NC(=O)N(c3ccc(Cl)cc3)C2=O)c1 | 1.6µM* | ? | 3.2µM* | 20µM* | 0.35µM* | 0.71µM* | 0.75* | 1.3* | 1.4µM* | ? | 0.17µM* | PGK validate=0.26µM*;FEN1 inh-2=21*
CC(=O)Nc1sc2c(c1-c1nc3ccccc3s1)CN(C(C)C)CC2 | 50µM* | 13µM* | / | 6.3µM* | / | ? | 24* | / | / | / | / | Pol kappa inh-2=17*;FEN1 inh-2=11*
O=C(O)c1ccc(S(=O)(=O)/N=C2\C=C(Nc3ccccc3F)C(=O)c3ccccc32)cc1 | ? | 1.1µM* | 40µM* | 45µM* | 45µM* | 8.9µM* | 21* | 21* | ? | -26% | ? | GALK inh confirm=7.5µM*;Redox cycling=4.2µM*;HEK293 viability=13µM*;FEN1 inh-2=?
CCc1ccc(NC(=O)CSc2nc(-c3ccccc3Cl)nc3c2Cc2c(CO)cnc(C)c2O3)cc1 | -6% | -1% | / | -1% | 32% | -12% | / | / | / | / | /
CCCc1nnc(NC(=O)c2cc(=O)c3ccccc3o2)s1 | 4% | 10% | / | 15% | 5% | -16% | / | / | / | / | /
COc1cccc2c(SCC(=O)N/N=C/c3ccc(O)c(O)c3)cc(C)nc12 | 13µM* | 11µM* | 20µM* | ? | 2µM* | 7.9µM* | 30* | 19* | 4.8µM* | ? | 4.8µM*
CC1(C)OC(=O)C2(Cc3cc([N+](=O)[O-])ccc3N3CCCCC32)C(=O)O1 (stereo not drawn) | 5% | -9% | / | 12% | / | / | / | / | / | / | /
Nc1nc(Sc2ccc([N+](=O)[O-])c3nonc23)c2[nH]cnc2n1 | 18µM* | 3.2µM* | 11µM* | 20µM* | / | ? | 21* | 30* | 22µM* | 43µM* | 15µM* | PGK validate=18µM*;Pol kappa inh-2=15*;FEN1 inh-2=43*
